Reference: PubChem BioAssay AID2018 (Sanford-Burnham Center for Chemical Genomics, 2009)
Hit rate of the full screen: of about 1,200 compounds, about 600 (50%) were called active. Rule as the data show it: active = inhibition above about 42%; inactive = the rest. So high a share suggests a set chosen from earlier hits. The list shows a part of the results. Results with a measured potency or affinity are listed apart.

What follows are compounds tested against SUMO-conjugating enzyme UBC9 (Homo sapiens) (UniProt P63279) (assay: SUMOylation inhibitor hit validation, confirmation, SUMOylation inhibitor project, biochemical, AlphaScreen (AID 2018)). Conditions: AlphaScreen in vitro SUMOylation assay; at 35 µM; hits give high values.
SUMO-conjugating enzyme UBC9 (Homo sapiens), sequence (P63279 whole entry, looked up): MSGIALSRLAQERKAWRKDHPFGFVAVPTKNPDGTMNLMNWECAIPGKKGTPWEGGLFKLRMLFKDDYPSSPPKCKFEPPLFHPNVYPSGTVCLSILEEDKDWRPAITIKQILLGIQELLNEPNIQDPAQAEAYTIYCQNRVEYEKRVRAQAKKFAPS

inhibition, inactive:
Cc1cc(=O)[nH]c(SCC(=O)Nc2cccc(C(F)(F)F)c2)n1 -20.9%
Cc1cc(C)cc(Oc2coc3c(CN(C)C)c(O)ccc3c2=O)c1 10.6%
Cc1cccc(/C=N/NC(=O)C(C)Nc2cccc3ccccc23)n1 (stereo not drawn) -0.7%
O=C1CC(CC(=O)N/N=C/c2ccccc2[N+](=O)[O-])=NN1 26.8%
O=C(O)/C=C/C(=O)Nc1ccc2c(c1)NC(=O)CO2 13.1%
O=c1oc2ccccc2c(Nc2cccc3cccnc23)c1[N+](=O)[O-] 7.5%
C=CCNc1nc(NCc2ccccc2)c(C#N)c2c1CN(C)CC2 36.6%
O=C(Nc1ccccc1)Oc1ccc[nH]c1=O 10.3%
COc1ccc(/C=C/c2cc(C(=O)O)c3ccccc3n2)cc1 21.4%
Cc1ccc(C)n1-c1nccc(-c2cccs2)n1 21.2%
S=c1[nH]nc(-c2ccncc2)n1/N=C/c1ccccc1Cl 20.2%
COc1ccc(CCn2c(N)c(C(=O)NCc3ccco3)c3nc4ccccc4nc32)cc1OC 9.7%
Cc1[nH]n(-c2ccccc2)c(=O)c1C(c1ccc(C(=O)O)cc1)c1c(C)[nH]n(-c2ccccc2)c1=O 41.6%
CC(C)NC(=O)N1CCC(n2nccc2NC(=O)CCOc2ccccc2)CC1 9%
CN(C)c1ccc(/C=N/Nc2cc(N3CCOCC3)nc(N3CCOCC3)n2)cc1 39.5%
COCCn1nnnc1C(c1cc2ccc(OC)cc2[nH]c1=O)N1CCc2ccccc2C1 (stereo not drawn) 4.8%
Fc1ccc(NC(=S)Nc2cccc3ccccc23)cc1F -4.6%
COc1cc(/C=C2\C(=O)N(CCC#N)N=C2C)ccc1OCC(=O)Nc1ccccc1 12.4%
CCC(=O)OCCNc1cc(Sc2nccn2C)c2nonc2c1[N+](=O)[O-] 24.5%
CCCCCCC(C)OC(=O)c1ccccc1C(=O)O (stereo not drawn) 10.7%
Cc1ccc(NC(=O)C2CCN(C(=O)c3ccco3)CC2)cc1 0.4%
Oc1ccc(N=Cc2ccc(OCc3ccccc3)cc2)cc1 25.2%
CCN(c1ccccc1)c1cc2ccccc2c(=O)[nH]1 35.3%
O=C1CCN(c2ncccc2[N+](=O)[O-])CC1 -9.6%
COc1cccc(OC)c1C(=O)N1CCNCC1 -1.1%
O=C1C=C(O)c2cccc(O)c2C1=O 39.2%
COC(=O)/C(=C\Nc1ccc(Cl)cc1Cl)NC(=O)c1ccc(OC)cc1 22.8%
CN(C)c1cccc2c(S(=O)(=O)N3CCCC3)cccc12 -26.8%
CC1CCCCC1NC(=O)c1cc2c(=O)n3ccccc3nc2n1C (stereo not drawn) -8.7%
CN(C)S(=O)(=O)c1cc(NC(=O)CNCc2ccccc2)ccc1Cl -19.5%
CC(Nc1cccc2ccccc12)C(=O)N/N=C/c1ccccn1 (stereo not drawn) -4.4%
NCCSc1c(-c2ccccc2)[nH]c2ccccc12 4.2%
CN(C)/C=N/c1nc2nccc(-c3ccc(F)cc3)n2n1 1.6%
CC1=CC2(O)OCCN(CCO)C2=CC1=O (stereo not drawn) 8.3%
N#Cc1ccc(-c2csc(NC(=O)/C=C/c3cccs3)n2)cc1 3.9%
O=C(CNc1cccc2ccccc12)N/N=C/c1ccccn1 -1.7%
CN(Cc1ccco1)C(=O)c1cc2c(s1)-c1ccc(Cl)cc1S(=O)(=O)C2 11.3%
COc1ccc(OC)c(/C=N/NC(=O)CCc2ccc(O)c(O)c2)c1 18.5%
O=[N+]([O-])c1ccc(N2CCN(CCO)CC2)c2ncccc12 -17.2%
COc1ccc2c(c1)Cc1sc(NC(C)=O)nc1-2 41.3%
COC(=O)c1c(C)oc(C)c1S(=O)(=O)NC(C)(C)C 15%
Cc1ccc(C(=O)Nc2ccccc2C(=O)N2CCN(c3ccccc3)CC2)cc1 -27.1%
NS(=O)(=O)c1cnccc1Nc1ccc(Cl)cc1 -32.2%
O=c1[nH]c(N2CCN(c3ccccc3)CC2)nc2c1CCC2 8.8%
CC(=O)c1sc2nc(-c3ccco3)ccc2c1N 40%
Cc1onc(-c2ccccc2Cl)c1C(=O)NCc1ccco1 32.5%
Cc1ccc2[nH]c3c(c2c1)CN(C(=O)CN1CCCc2ccccc21)CC3 41%
Cc1ccc(S(=O)(=O)C(C#N)c2nc3ccccc3nc2N2CC(C)OC(C)C2)cc1C (stereo not drawn) 22.8%
COCCCn1c(C(=O)N2CCOCC2)cc2c(=O)n3ccccc3nc21 2.8%
CCOC(=O)C1=C(C)NC(=O)CC1c1cc2c(cc1[N+](=O)[O-])OCO2 (stereo not drawn) 14.6%
CN(C)c1ccc(C(=O)/C=C/c2ccco2)cc1 10.9%
Cc1ccc(-n2c(SCC(=O)Nc3ccc4c5c(cccc35)CC4)nc(O)cc2=O)cc1 30.4%
S=C(Nc1ccc2nsnc2c1)N1CCCCCC1 28.1%
Cc1ccc(N=Nc2c(N)[nH]n3c(=O)cc(C)nc23)cc1 37.3%
COc1cc(/C=C2\C(=O)N(CCC#N)N=C2C)c(Br)cc1OC(C)C -16.2%

inhibition, active:
O=C(CC1CS(=O)(=O)CC1CC(=O)Oc1ccccc1F)Oc1ccccc1F (stereo not drawn) 102%
CCOC(=O)c1c(C)oc2c1c(C=NCCO)c(O)c1ccccc12 99.7%
O=C(CSc1ccc(Br)c2cccc(Cl)c12)Nc1ccc(S(=O)(=O)Nc2nccs2)cc1 101%
Cc1[nH]n(-c2ccccc2)c(=O)c1C(C[N+](=O)[O-])c1ccc(Br)cc1 (stereo not drawn) 101%
COc1ccc(-n2c(NC(=O)c3ccco3)c(C#N)c3nc4ccccc4nc32)cc1 101%
COc1cc(/C=C2/C(=O)N(c3ccccc3)N=C2C)ccc1OS(=O)(=O)c1ccccc1 91.3%
Cc1cccc(NC2=C(NCCO)C(=O)c3ccccc3C2=O)c1 82%
COC1=C(Nc2ccccc2OC)C(=O)c2ccccc2C1=O 96.4%
CCOc1cccc(CNc2ccc(O)cc2)c1OCc1ccc(Cl)cc1Cl 81%
O=C1CC(N2CCOCC2)=NN1c1ccc([N+](=O)[O-])cc1 51.4%
O=S(=O)(Nc1ccc(O)c2ccccc12)c1cccs1 51.7%
O=C(CCc1ccccc1)NNc1cc(N2CCCCC2)nc(N2CCCCC2)n1 50%
Cc1[nH][nH]c(=O)c1C(c1ccc(-c2ccc(Cl)cc2)o1)c1c(C)[nH][nH]c1=O 66.7%
COC(=O)c1ccccc1NC1=C/C(=N\S(=O)(=O)c2cccs2)c2ccccc2C1=O 102%
Nc1ccc2nn(-c3ccccc3)nc2c1 68.1%
Cc1cc(C)c(S(=O)(=O)Nc2cc(SCC(=O)O)c(O)c3ccccc23)cc1C 43.1%
COc1ccc(-c2csc(CCN3N=C(C)CC3=O)n2)cc1 53.9%
O=C1C(NS(=O)(=O)c2cccs2)=C(N2CCN(c3cccc(C(F)(F)F)c3)CC2)C(=O)c2ccccc21 88.2%
O=c1c2ccccc2nc2n1CCC2 97.9%
O=C1C(=O)c2ccccc2C(O)=C1CCCCl 102%
COc1ccc(OC)c(S(=O)(=O)NCCc2cn3ccsc3n2)c1 44.5%
COc1ccc(-c2ccc(C(c3c(C)[nH][nH]c3=O)c3c(C)[nH][nH]c3=O)o2)c([N+](=O)[O-])c1 73.1%
Cc1[nH][nH]c(=O)c1C(c1ccc(-c2ccc(Cl)c(C(=O)O)c2)o1)c1c(C)[nH][nH]c1=O 73.1%
O=C(NNc1cc(N2CCOCC2)nc(N2CCOCC2)n1)c1ccc(Cl)c(Cl)c1 66.9%
COc1ccc(OC)c2c1C(=O)c1ccccc1C2=O 44%
O=C(NCc1ccccc1)c1ccc2nc(-c3ccco3)c(-c3ccco3)nc2c1 65.7%
O=[N+]([O-])c1cc(CN2CCN(c3cccc(C(F)(F)F)c3)CC2)c2cccnc2c1O 64.3%
O=C1NNC(c2ccccc2)=N/C1=C\c1ccccc1Cl 101%
O=C1CC(c2ccco2)CC(O)=C1C=Nc1cc(Cl)ccc1O (stereo not drawn) 54.5%
Oc1ccc(N=Cc2ccc(-c3cccs3)s2)cc1 52.6%
Cc1cccc(C(=O)NC2C(=O)NNC2c2ccc(Cl)cc2)c1 (stereo not drawn) 69.8%
COc1ccc(CNC(=O)c2c(C)oc3c2C(=O)c2ccccc2C3=O)cc1 49.7%
C=CCn1c(NC(=O)c2ccc(Br)o2)c(S(=O)(=O)c2ccccc2)c2nc3ccccc3nc21 65.4%
O=[N+]([O-])c1ccc(C=Nc2ccc(Cl)c([N+](=O)[O-])c2)s1 98.4%
CCOc1ccccc1CNc1ccc(O)cc1 45.3%
CC1=NN(c2ccc(Cl)cc2)C(=O)C1C(c1ccccc1O)c1c(C)[nH]n(-c2ccc(Cl)cc2)c1=O (stereo not drawn) 82.4%
CN1CCc2cc3c(c4c2[C@H]1[C@H](O)c1ccccc1-4)OCO3 74%
O=C1C=C(N2CCOCC2)c2ccccc2C1=O 102%
O=C(CCCN1C(=O)/C(=C/c2ccco2)SC1=S)Nc1ccccc1C(=O)O 76.9%
Cc1cc2oc(C(=O)Nc3ccc(S(=O)(=O)Nc4nccs4)cc3)cc(=O)c2cc1Cl 75%
S=C(Nc1ccc(Cl)cc1)Nc1cccc2cnccc12 42.2%
C[n+]1cccc2c(Br)ccc([O-])c21 102%
Oc1cccc(C=Nc2cccc3ccccc23)c1O 59%
